Results published in PubChem BioAssay (NCI).
Compounds without any hit were thinned out: in the full panel of roughly 83,000, 20% have a hit.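 Negative percent growth values reflect cell death: -40 means 40% of the cells present at the start died, and -100 means all died.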 Unmarked numbers belong to inactive results. The source made the active and inactive calls.

System: SW-620 colon
Assay: NCI-60 one-dose screen, 48 h (100 = growth as untreated, 0 = no growth, -100 = all killed)
Conditions: 10 µM unless noted
Description: Growth inhibition of the SW-620 human tumor cell line is measured as a screen for anti-cancer activity. Cells are grown in 96 well plates and exposed to the test compound for 48 hours. Compounds are tested at a single concentration, which is 10^-5 M for most compounds. The reported endpoint is percent growth (GI% or GIPRCNT), where numbers from 0 - 100% represent growth inhibition, and numbers from -100% - 0 represent cell death. For example, a value of 40 represents 60% growth inhibition. A value of 0 means no net growth occurred over the course of the experiment. A value of -40 indicates 40% of cells at the beginning of the experiment died by the end of the experiment. A value of -100 means all cells are dead at the end of the experiment.
NCI-60 Human Tumor Cell Lines Screen was performed using the standard one-dose NCI protocol, which is described in more detail at https://dtp.cancer.gov/discovery_development/nci-60/default.htm.
Compounds with GIPRCNT values below 10 were considered active. Activity score was based on GIPRCNT using the following formula: […]
Score is 0 for GIPRCNT values of 100 or above, 50 for GIPRCNT values of 0, and 100 for GIPRCNT values of -100.

With `C#Cc1nc(C2=C(C)C(OC(C)=O)/C(=N/OC(C)=O)C2)cs1` (stereo not given) the growth was 8.98% (active).
With `CCOC(=O)c1sc(NCC(=O)Nc2cccc([N+](=O)[O-])c2)c(C(=O)OCC)c1C` the growth was 2.53% (active).
In the case of `Cc1cc2nc3c4cc(Cl)ccc4n(CC(=S)NCCN(C)C)c3nc2cc1C`, the growth is reported as -91.4% (active).
In the case of `Fc1ccc(-c2cc3nc(C(Cl)Cl)nc(-c4ccc(Cl)cc4)n3n2)cc1`, the growth is reported as -13.1% (active).
In the case of `COc1cc(/C=C/C(=O)c2ccc(F)cc2)ccc1Oc1nc(NCCO)nc(N2CCOCC2)n1`, the growth is reported as 0.783% (active).
In the case of `CN(C)CCCNc1c2ccc(Cl)cc2nc2c1oc1ccc(Cl)cc12`, the growth is reported as -79% (active).
`Cc1nc(-c2cc3ccccc3oc2=O)ccc1C(=O)/C=C/c1ccccn1` was tested, and the growth was 1.33% (active).
With `c1ccc2c(NCCCN3CCOCC3)c3oc4ccccc4c3nc2c1` the growth was -0.873% (active).
With `COc1ccc(-n2c(SCC(=O)Nc3ccc(-c4nc5ccccc5[nH]4)cc3)nc3ccccc3c2=O)cc1` the growth was 8.47% (active).
With `O=C(N/N=C/c1ccc([N+](=O)[O-])s1)c1[nH]c2ccc(Br)cc2c1-c1ccccc1` the growth was 3.34% (active).
In the case of `COc1cc(/C=C/C(=O)c2ccc(C(F)(F)F)cc2)ccc1Oc1nc(NCCO)nc(N2CCOCC2)n1`, the growth is reported as -3.75% (active).
`O=C1Nc2cc(Cl)ccc2/C1=C\c1ccc(OCc2ccc(Br)cc2F)cc1` was tested, and the growth was -49.7% (active).

Compared with `Clc1ccc2oc3c(NCCCN4CCOCC4)c4ccccc4nc3c2c1`, `Clc1ccc2c(OCCCN3CCOCC3)c3oc4ccccc4c3nc2c1` is higher in growth: 15% for the first, 19.2% for the second.

Going from `CCOC(=O)c1c(Nc2ccccc2)nn2c(N)c(C#N)c(-c3ccccc3)nc12` to `CCOC(=O)c1c(Nc2ccccc2)nn2c(N)c(C#N)c(-c3ccc(Cl)cc3)nc12`, the growth falls from 81.6% to 65.8%.

Going from `C#Cc1nc(C2=C(C)/C(=N/OCc3ccccc3)CC2)cs1` to `CC(C)(C)Nc1nc2c(OCCc3ccccc3)cccn2c1-c1ccccc1Cl`, the growth falls from 85.6% to 11.5%.

Compared with `O=c1[nH]c2ccccc2cc1CSc1ccccc1Nc1nccc(-c2ccc(C(F)(F)F)cc2)n1`, `O=c1[nH]c2ccc(Cl)cc2cc1CSc1ccccc1Nc1nccc(-c2ccc(Cl)cc2)n1` is higher in growth: 68.1% for the first, 91.9% for the second.

Compared with `COc1ccc(COc2ccc(/C=C3/C(=O)Nc4cc(Cl)ccc43)cc2)cc1`, `O=C(CSc1nc2sc3c(c2c(=O)n1-c1ccc(Cl)cc1)CCCC3)N/N=C/c1ccc(F)cc1` is lower in growth: 95.7% for the first, 61.9% for the second.

Compared with `O=C1c2c(c3c4cccnc4[nH]c3c3ccc4ccccc4c23)C(=O)N1CCO`, `COc1ccc(/C=N/NC(=O)c2[nH]c3ccc(Br)cc3c2-c2ccccc2)o1` is lower in growth: 57.6% for the first, 21.6% for the second.

Going from `C[C@@H](Nc1c(C#N)cnc2ccc(-c3cnc(N)nc3)cc12)c1ccccc1` to `NC(=O)c1cc(-c2ccc3ncnc(N4CCc5cc(F)c(Cl)cc54)c3c2)cnc1N`, the growth rises from 14.9% to 35.9%.

Going from `COc1ccc(NC2=CC(=O)C(C)=C(C)C2=O)cc1` to `CCOC(=O)c1c(Nc2ccccc2)nn2c(N)c(C#N)c(-c3ccc(OC)cc3)nc12`, the growth falls from 101% to 94.7%.

First: Nc1c(C(=O)c2ccc(Br)cc2)oc2nc(-c3cnccn3)cc(-c3cccs3)c12
Second: C=CCn1c(SCC(=O)c2ccc(Br)cc2)nnc1-c1c[nH]c2ccccc12
The growth of the first is lower: 98.8% for the first, 110% for the second.

Going from `COC(=O)C1CCCN(S(=O)(=O)/N=C2\NC(=O)NC2=C(Cl)Cl)C1` (stereo not given) to `O=C(CCN1C(=O)/C(=C/c2ccccc2)SC1=S)N1CCOCC1`, the growth falls from 85.8% to 79%.

First: O=C(CN1C(=O)/C(=C/c2ccccc2)SC1=S)N1CCOCC1
Second: Cc1nc(-c2cc3ccccc3oc2=O)ccc1C(=O)/C=C/c1ccc(N2CCOCC2)cc1
The growth of the first is higher: 87.2% for the first, 83.5% for the second.

Going from `O=C(Nc1nc2ccc(O)cc2s1)c1cccc(C(F)(F)F)c1` to `CCCC(=O)NC(c1cccc(N(C)C)c1)c1cc(C)c2cccnc2c1O` (stereo not given), the growth falls from 52.1% to 50%.

First: NS(=O)(=O)c1ccc(Nc2nc(SCC(=O)c3ccc(Cl)cc3)nc3ccccc23)cc1
Second: O=C(CSc1nnc(-c2ccc3nc(-c4ccc(Cl)cc4)[nH]c3c2)o1)Nc1ccc(C(=O)/C=C/c2ccc(Cl)cc2)cc1
The growth of the first is lower: 93.3% for the first, 103% for the second.

First: O=C(NNc1nc2cc(F)ccc2n2c(CN3CC4(COC4)C3)ccc12)c1cnccn1
Second: C=CCn1c(SCC(=O)c2ccccc2)nnc1-c1c[nH]c2ccccc12
The growth of the first is lower: 27.1% for the first, 96.1% for the second.
